According to PubChem BioAssay AID686978 (National Center for Advancing Translational Sciences (NCATS), 2013):
The campaign covered roughly 420,000 compounds. About 64,000 (15%) were called active. About 27% were inconclusive and are not listed. Not all results are given here. Values without a mark were called inactive. The call rests on the fitted dose curve; in most records, active means well fitted inhibition curve with a large enough effect; inconclusive means small, poorly fitted or top-dose-only effect; inactive means flat fitted curve, though single readings scatter.

assay: qHTS for Inhibitors of human tyrosyl-DNA phosphodiesterase 1 (TDP1): qHTS in cells in absence of CPT; settings: DT40 Tdp1-/- hTDP1 cells, no CPT, ATP luminescence, 48 h; activity change, negative = growth inhibition: at 46.2 µM (top of the series); further: nearly all actives have a fitted effect of over 55% in size
From the text: Human tyrosyl-DNA phosphodiesterase 1 (TDP1) is a novel repair gene, and we propose to use it as a new target for anticancer drug development. TDP1 is not an essential protein, but under treatment with topoisomerase I poison (camptothecin: CPT), TDP1 works as a critical factor for cell survival. To directly identify novel TDP1 inhibitors active in a cellular environment, we have knocked-out the Tdp1 gene in chicken DT40 cells (Tdp1-/-) and generated a complemented counterpart cells that contains a stable transfection of the human TDP1 gene (Tdp1-/-;hTDP1 cells). For the primary screen, Tdp1-/-;hTDP1 cells will be exposed to small molecules in the presence or absence of CPT, and their growth kinetics will be evaluated after 48 hours by measuring ATP activity. […] The hit compounds will then be evaluated in the presence or absence of CPT using Tdp1-/- cells. […] In tertiary assays, biochemical gel-based assays will be used to assess whether the hit compounds specifically target TDP1.
To this end, we have screened this cell line against the MLSMR in two primary screens. In one screen we add CPT and in the other we screen in the absence of CPT; this AID represents the screen where CPT was absent.
NIH Chemical Genomics Center [NCGC]
NIH Molecular Libraries Probe Centers Network [MLPCN]
Assay Submitter (PI): Yves Pommier, NCI
DT40-hTDP1 cells without 20 nM Camptothecin (add 20 microL of DMSO in 1 L of cell culture medium) were dispensed at 400 cells/5microL/well in tissue culture treated 1536-well white wall/solid bottom assay plates (Greiner Bio-One North America, NC, U.S.A.) using a Multidrop Combi 8 channel dispenser (Thermo Fisher, Waltham, MA, USA). 23 nL compounds and controls were transferred using the pin tool (Kalypsys, San Diego, CA, USA) to the assay plates. The assay plates were then incubated at 37 masculineC for a minimum 48 hr. Three microL of Cell Titer Glo solution was added to the plates and incubated at RT in dark for 30 min. Luminescence was read using ViewLux (Perkin Elmer) with 1 sec exposure slow speed, high gain and 2x binning.
On the % scale 0 is the no-effect control and ±100 the full control effect; potency means the concentration at half of the fitted maximal effect.

| SMILES | activity change, negative = growth inhibition [%] | Potency |
| --- | --- | --- |
| O=C(Nc1cccc(-c2cscn2)c1)C1CCN(Cc2ccsc2)CC1 | -8.03 | – |
| Cc1cccc(-n2cnc(C(=O)Nc3cccnc3)c2)n1 | -21.8 | – |
| Cn1c(-c2ccco2)nc2cc3ccccc3cc21 | – | 20.6 µM (active) |
| CC(C)c1ccc(CC(=O)N2CCC2(C)C(=O)NS(=O)(=O)c2ccc(C(C)(C)C)cc2)cc1 (configuration not stated) | -8.67 | – |
| Cc1ccc(S(=O)(=O)n2cccc2CO)cc1 | -3.56 | – |
| Cc1cccc(N(CC(O)CN(C)C)S(=O)(=O)c2ccccc2)c1 (configuration not stated) | -22.2 | – |
| CCC(=O)Nc1ccc2nc(C)n(Cc3ccccc3Cl)c(=O)c2c1 | -24.9 | – |
| c1ccc2c(C[n+]3csc4ccccc43)cccc2c1 | – | 0.82 µM (active) |
| C/C(=N/NC(=O)c1cc(Cl)ccc1O)C12CC3CC(CC(C3)C1)C2 | -1.21 | – |
| CCOc1ccc(Br)cc1S(=O)(=O)N1CCC(C(=O)O)CC1 | -17.2 | – |
| O=C(CC1CCCCC1)NCc1ccccc1 | -9.17 | – |
| CC(=O)C1C(c2ccc(Cl)cc2)NC(=O)NC1(O)C(F)(F)F (configuration not stated) | 3.1 | – |
| COC(=O)c1ccc(NC(=O)CSc2nnc(CNc3ccc(OC)cc3)n2C)cc1 | -4.03 | – |
| CC/C(=N\NC(=S)NC(C)C)c1ccc(OC(F)F)cc1 | – | 16.4 µM (active) |
| Cc1ccc(C(=O)N2CCN(C(=O)N3CCOCC3)CC2)cc1 | -0.848 | – |
| N=c1n(CCc2ccccc2)c2ccccc2n1Cc1ccccc1F | – | 5.17 µM (active) |
| COc1ccc(S(=O)(=O)N(C)C[C@@H]2Oc3ccc(NS(=O)(=O)c4cn(C)cn4)cc3C(=O)N([C@@H](C)CO)C[C@@H]2C)cc1 | 2.75 | – |
| Cc1cc(=O)oc2c(C)c(OCC(=O)NCCc3ccc(S(N)(=O)=O)cc3)ccc12 | 2.29 | – |
| CCOc1ccc(OCC)c(Nc2nc3ccccc3n3nnnc23)c1 | -5.32 | – |
| COc1cccc(CN2CCC(C(=O)NC(c3ccc4c(c3)OCO4)c3ccccn3)CC2)c1 (configuration not stated) | -23.3 | – |
| O=C(Nc1ccc2c(c1)OCCO2)C1CCCN(c2ncccn2)C1 (configuration not stated) | -21.7 | – |
| c1ccc(-n2ncc(-c3nn[nH]n3)n2)cc1 | -9.83 | – |
| Cc1c(Cl)cccc1NC(=O)NCCCN1CCCC1=O | 19.6 | – |
| COC(=O)c1scc(S(=O)(=O)C(C)(C)C)c1-n1cccc1 | -14.6 | – |
| Cc1cccc(C)c1NC(=O)CNC(=O)c1ccc2c(c1)OCCO2 | -2.88 | – |
| CCCCN=C1N/C(=C\c2ccco2)C(=O)N1c1ccccc1 | – | 29.1 µM (active) |

| SMILES | activity change, negative = growth inhibition [%] | Potency |
| --- | --- | --- |
| CN1CCN(C(CNC(=O)c2ccccc2F)c2ccc3c(c2)OCO3)CC1 (configuration not stated) | 3.73 | – |
| CCCCC(CCC(=O)Nc1ccc(C(=O)OCC)cc1)C(=O)O (configuration not stated) | -4.15 | – |
| CSc1ccccc1NC(=O)c1ccc2c(c1)CCN2S(C)(=O)=O | -18.4 | – |
| CCCOc1cccc(C(=O)NCCCNC(=O)c2cccnc2)c1 | 12.2 | – |
| O=C(CN1CCN(S(=O)(=O)c2ccc(Cl)s2)CC1)NCc1ccc(Cl)cc1 | -29 | – |
| CC(C)(C)c1ccc(CN2C(=O)c3ccccc3S2(=O)=O)cc1 | – | 20.6 µM (active) |
| N/C(=N\c1nc2ccccc2o1)NC(=O)C(Cc1ccccc1)N1C(=O)c2ccccc2C1=O (configuration not stated) | -28.8 | – |
| Cc1ccc(S(=O)(=O)N(CC(O)CN2C(=O)NC(C)(C)C2=O)c2cccc([N+](=O)[O-])c2)cc1 (configuration not stated) | -0.683 | – |
| CCOc1ncccc1C(=O)N(CC)CC(=O)Nc1ccc(NC(C)=O)cc1 | -13.9 | – |
| CC(=O)Nc1cccc(-c2nc3ccccc3s2)c1C | -5.62 | – |
| CCCn1c(=N)n(CC(=O)c2ccc(Cl)c(Cl)c2)c2ccccc21 | – | 11.6 µM (active) |
| O=c1c(-c2ccccc2)cnc2n1CCS2 | 19.4 | – |
| O=C(CCCC(=O)N1CCN(c2cccc(Cl)c2)CC1)c1ccccc1 | – | 18.4 µM (active) |
| CC(=O)NC(Cc1ccccc1)C(=O)NC1CCN(c2ncccc2[N+](=O)[O-])CC1 (configuration not stated) | 8.39 | – |
| COc1ccc(C(=O)OCC(=O)c2ccc(C)c(S(=O)(=O)N3CCOCC3)c2)cc1OC | – | 11.6 µM (active) |
| OCCN1CCN(CCO)C1=S | -13.3 | – |
| OCCC1CN(Cc2ccc(Oc3ncccn3)cc2)CCN1CCc1ccccc1 (configuration not stated) | -23.7 | – |
| CCOC(=O)c1cccc(NC(=O)CCc2c(C)nc3ncnn3c2C)c1 | – | inactive |
| COc1cccc(OC)c1C(=O)Nc1sc2c(c1C(N)=O)CCCC2 | -1.68 | – |
| C/C(=N\NC(N)=S)c1cccnc1 | -3.42 | – |
| CN(C)c1ccc(C2N(C)C(=O)c3ccccc3N2C)cc1 (configuration not stated) | -15 | – |
| COC(=O)N/N=C/c1c[n+]([O-])c2ccccc2[n+]1[O-] | – | 0.0422 µM (active) |
| CCn1cc(C(=O)N(C)Cc2ccccc2)c(=O)c2cc(S(=O)(=O)N3CCCCCC3)ccc21 | -3.43 | – |
| CCC(=O)c1ccc(OCC(=O)OCC(=O)NC2CCCCCC2)cc1 | -17 | – |
| O=C1C=CC(=O)N1c1ccc(N2CCCCC2)cc1 | – | 1.16 µM (active) |
| O=C(CSc1ncn[nH]1)N/N=C/c1ccc(F)cc1 | -2.04 | – |
